Common to all, as to test: NCI-60 one-dose screen, 48 h (100 = growth as untreated, 0 = no growth, -100 = all killed)
One assay has as its system HCT-15 colon. To be noted: 10 µM unless noted.
The subject of a further assay is HT29 colon. As to conditions: 10 µM unless noted.
The test system of the next assay is SNB-75 CNS. To be noted: 10 µM unless noted.
Another assay has as its system SNB-19 CNS. As to conditions: 10 µM unless noted.
Another assay deals with U251 CNS. As to conditions: 10 µM unless noted.
For another assay, the system named is PC-3 prostate. As to conditions: 10 µM unless noted.
A further assay relates to SK-MEL-5 melanoma. To be noted: 10 µM unless noted.
In a further assay the test system is LOX IMVI melanoma. To be noted: 10 µM unless noted.
The subject of the next assay is SK-MEL-2 melanoma. As to conditions: 10 µM unless noted.
The test system of another assay is EKVX NSCLC. To be noted: 10 µM unless noted.
Another assay has as its system SN12C renal. As to conditions: 10 µM unless noted.
The subject of another assay is UO-31 renal. To be noted: 10 µM unless noted.
For the next assay, the system named is ACHN renal. To be noted: 10 µM unless noted.
The subject of the next assay is CAKI-1 renal. To be noted: 10 µM unless noted.
The next assay relates to A498 renal. As to conditions: 10 µM.
The test system of another assay is HL-60(TB) leukemia. To be noted: 10 µM unless noted.
The test system of the next assay is CCRF-CEM leukemia. To be noted: 10 µM unless noted.
The next assay deals with UACC-62 melanoma. As to conditions: 10 µM unless noted.
For a further assay, the system named is SK-MEL-28 melanoma. As to conditions: 10 µM unless noted.
A further assay concerns TK-10 renal. To be noted: 10 µM unless noted.

Each structure is given as a SMILES string. This is part of a sample that, as a whole, favours compounds with a hit. Of some 83,000 tested, about 20% had one in any assay.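 A percent growth of 40 corresponds to 60% growth inhibition; 0 means no net growth; -100 means all cells died. Active threshold: below 10.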 Values without a mark were called inactive. Active and inactive are the calls of the source.

`CCOc1ccc(/C=C/[N+](=O)[O-])cc1`: the growth in the assay on HCT-15 colon was 51.1%; with HT29 colon, 9.84% (active); with SNB-75 CNS it was 90.6%; in the assay on SNB-19 CNS, 91.2%; in the assay with U251 CNS it was 60.1%; in the assay with PC-3 prostate, 77.4%. The growth in the assay on SK-MEL-5 melanoma is 74.4%; in the assay with LOX IMVI melanoma, 62.9%; with SK-MEL-2 melanoma it was 101%; in the assay on EKVX NSCLC, 93.7%; with SN12C renal, 94.5%; in the assay with UO-31 renal it was 71.1%. Besides, the growth in the assay with ACHN renal is 96.3%; with CAKI-1 renal it was 101%; in the assay with A498 renal, 78.1%; in the assay on HL-60(TB) leukemia it was 105%; in the assay with CCRF-CEM leukemia, 90.6%.
With `O=C(CC1(O)C(=O)N(Cc2ccccc2)c2ccc(F)cc21)c1ccc(C(=O)NCC2CCC3(CC2)OOC2(CCCCC2)OO3)cc1` (stereo not drawn), the growth with HCT-15 colon was -14.3% (active); in the assay on HT29 colon it was -70.2% (active); in the assay with SNB-75 CNS, -62.1% (active); with SNB-19 CNS it was 16.8%; in the assay on U251 CNS it was -80.1% (active); in the assay on PC-3 prostate, -58.8% (active). The growth in the assay with UACC-62 melanoma was -12.5% (active); with LOX IMVI melanoma it was -84.5% (active); in the assay with SK-MEL-28 melanoma, 51.5%; with SK-MEL-2 melanoma, -12.9% (active); in the assay with EKVX NSCLC, -68.5% (active); in the assay with SN12C renal it was -59.5% (active). Also, the growth in the assay with UO-31 renal was -76.3% (active); with TK-10 renal it was -93.6% (active); with ACHN renal, -80.7% (active); in the assay with CAKI-1 renal, -87.1% (active); with A498 renal, -88.5% (active); in the assay with HL-60(TB) leukemia, -57.5% (active). In addition, the growth in the assay with CCRF-CEM leukemia is -36.9% (active).
As to `O=C(CC1(O)C(=O)N(Cc2ccccc2)c2ccccc21)c1ccc(C(=O)NCC2CCC3(CC2)OOC2(CCCCC2)OO3)cc1` (stereo not drawn), the growth was 0.81% (active) with HCT-15 colon; -51.6% (active) with HT29 colon; -75.6% (active) with SNB-75 CNS; 20.3% in the assay with SNB-19 CNS; -77.2% (active) in the assay with U251 CNS; -61% (active) in the assay on PC-3 prostate. Also, the growth was 0.976% (active) with UACC-62 melanoma; -84.1% (active) in the assay on LOX IMVI melanoma; 63.1% with SK-MEL-28 melanoma; 6.18% (active) in the assay with SK-MEL-2 melanoma; -63.3% (active) with EKVX NSCLC; -60.9% (active) with SN12C renal. The growth with UO-31 renal was -81.2% (active); in the assay with TK-10 renal, -93.2% (active); with ACHN renal, -87.7% (active); in the assay with CAKI-1 renal, -90.4% (active); in the assay on A498 renal it was -88.7% (active); with HL-60(TB) leukemia, -67.4% (active). For the same compound, in the assay on CCRF-CEM leukemia, the growth is -41.2% (active).
For the compound `CCCCCCCCOC(=O)CCN1CC1`, the growth is 101% in the assay on HCT-15 colon; 111% with HT29 colon; 110% with SNB-75 CNS; 112% with SNB-19 CNS; 95.6% with U251 CNS; 105% in the assay with SK-MEL-5 melanoma. For the same compound, the growth in the assay with UACC-62 melanoma is 109%; in the assay with LOX IMVI melanoma, 96.9%; in the assay on SK-MEL-28 melanoma it was 113%; with SK-MEL-2 melanoma, 119%; in the assay with EKVX NSCLC, 99%; with SN12C renal it was 106%. The growth was 92.8% in the assay on UO-31 renal; 127% in the assay on TK-10 renal; 103% with ACHN renal; 98.4% with CAKI-1 renal; 84.2% in the assay on A498 renal; 149% with HL-60(TB) leukemia. In addition, in the assay on CCRF-CEM leukemia, the growth was 110%.
Take `O=C1N[C@@H]2[C@@H](O)[C@@H](O)[C@H](O)C[C@H]2c2cc3c(c(O)c21)OCO3`: the growth was 1.81% (active) in the assay with HCT-15 colon; -14.9% (active) in the assay on HT29 colon; -25.3% (active) in the assay with SNB-75 CNS; -8.68% (active) with SNB-19 CNS; -10.5% (active) in the assay on U251 CNS; -8.66% (active) in the assay with PC-3 prostate. Moreover, the growth was -72.7% (active) in the assay with SK-MEL-5 melanoma; -48.8% (active) in the assay on LOX IMVI melanoma; -26.3% (active) in the assay on EKVX NSCLC; -18.4% (active) in the assay with SN12C renal; -31% (active) in the assay with UO-31 renal; -12.6% (active) in the assay on TK-10 renal. Moreover, the growth in the assay on ACHN renal was -45.5% (active); in the assay with CAKI-1 renal, -7.77% (active); in the assay with A498 renal it was -53.4% (active); in the assay with HL-60(TB) leukemia, -37.8% (active); with CCRF-CEM leukemia, 2.84% (active).
`Clc1cccc(Cl)c1Cl`: the growth with HCT-15 colon is 101%; with HT29 colon, 82.8%; in the assay on SNB-75 CNS, 93.8%; in the assay with SNB-19 CNS, 118%; in the assay on U251 CNS, 98.4%; with SK-MEL-5 melanoma, 105%. Moreover, the growth with UACC-62 melanoma is 99.8%; in the assay on LOX IMVI melanoma, 101%; in the assay on SK-MEL-28 melanoma it was 109%; in the assay with SK-MEL-2 melanoma, 74.5%; in the assay with EKVX NSCLC, 95.7%; in the assay on SN12C renal, 120%. Moreover, the growth with UO-31 renal was 85.3%; in the assay with TK-10 renal it was 86.8%; with A498 renal, 107%; in the assay on HL-60(TB) leukemia it was 99.6%; with CCRF-CEM leukemia, 96.4%.
Regarding `COC(=O)[C@H](Cc1c[nH]c2ccccc12)NC(=O)[C@@H](OC)[C@@H]1Cc2cc3cc(OC4CC(OC5CC(O)C(O)C(C)O5)C(O)C(C)O4)c(C)c(O)c3c(O)c2C(=O)[C@H]1OC1CC(OC2CC(OC3CC(C)(O)C(O)C(C)O3)C(O)C(C)O2)C(O)C(C)O1` (stereo partly drawn), the growth was 15.9% with HCT-15 colon; 4.98% (active) in the assay with HT29 colon; -88.5% (active) with SNB-75 CNS; 7.09% (active) with SNB-19 CNS; 6.13% (active) in the assay on U251 CNS; -72.1% (active) with SK-MEL-5 melanoma. Further, the growth was -52.7% (active) in the assay on UACC-62 melanoma; -3.17% (active) in the assay with LOX IMVI melanoma; 3.61% (active) in the assay on EKVX NSCLC; 10.6% in the assay with SN12C renal; -6.63% (active) in the assay on UO-31 renal; 8.12% (active) in the assay on TK-10 renal. Also, the growth is 0.567% (active) with ACHN renal; 19.5% in the assay with CAKI-1 renal; -52.8% (active) in the assay with A498 renal; -8.66% (active) in the assay on HL-60(TB) leukemia; 5.66% (active) with CCRF-CEM leukemia.
For `Cc1ccc(C(=O)NCCCOc2ccc(N)cc2Cl)cc1S(=O)(=O)F`, the growth in the assay on HCT-15 colon is 89.4%; in the assay with HT29 colon, 101%; with SNB-75 CNS it was 75.1%; in the assay with SNB-19 CNS it was 95.1%; with PC-3 prostate it was 105%; with SK-MEL-5 melanoma it was 97.2%. Besides, the growth was 100% in the assay with UACC-62 melanoma; 85.5% in the assay with LOX IMVI melanoma; 104% in the assay on SK-MEL-28 melanoma; 78.7% in the assay with SK-MEL-2 melanoma; 105% in the assay with SN12C renal; 70.7% with UO-31 renal. For the same compound, the growth in the assay with TK-10 renal was 97.1%; in the assay with ACHN renal, 105%; in the assay on CAKI-1 renal, 92.5%; with A498 renal, 82.4%; with HL-60(TB) leukemia, 98.8%; in the assay on CCRF-CEM leukemia it was 88.7%.

The values above are taken from PubChem BioAssay (NCI).
